This passage reports growth results from PubChem BioAssay (NCI).

This is part of a sample that, as a whole, favours compounds with a hit. Of some 83,000 tested, about 20% had one in any assay.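 In brief: 96-well plates, 48 h treatment, single concentration, percent growth endpoint.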 Values without a mark were called inactive. Calls of active or inactive are those of the source. Rule for the calls: active = growth percent below 10; inactive = the rest.

In the test the test system is MDA-MB-468 breast. Description: NCI-60 one-dose screen, 48 h (100 = growth as untreated, 0 = no growth, -100 = all killed). To be noted: 10 µM unless noted.
For the molecule `COc1ccc(/C=C2/C(=O)Nc3cc(Cl)c(-c4csc(N)n4)cc32)cc1`, the growth is 0.87% (active).
`CCCCCCCCCCCCC1CCC/C=C\CCC(=O)O1` (stereo not given): the growth was 100%.
For the molecule `Cc1ccc(-n2nc3c(c(C#N)c2=O)CC(c2ccccc2Cl)C([N+](=O)[O-])=C3O)cc1` (stereo not given), the growth was 114%.
The value for `CCOC(=O)c1cnc2ccccc2c1Cl` was 97.4%; that for `O=C(Nc1ccc(Br)cc1F)c1cc(I)ccc1O` was -1.19% (active); that for `O=S(=O)(O)c1cc(O)c2c(N=Nc3ccc(Nc4ccccc4)c4c(S(=O)(=O)O)cccc34)cc(S(=O)(=O)O)cc2c1` was 103%.
With `COC(=O)/C=C1\S/C(=N\NC(=O)c2cc3ccc2/C=C\c2ccc(cc2)/C=C\3)N(c2ccccc2)C1=O` the figure was -0.388% (active); with `O=C(CCN1CCCC1)Nc1ccc2c(Nc3ccc(F)cc3)c3ccccc3nc2c1`, -66.6% (active); with `C=C1C(=O)O[C@H]2[C@H]1CC/C(COC(=O)c1ccc(C#N)cc1)=C\CC[C@@]1(C)O[C@@H]21`, -17.2% (active).
On to `C[n+]1c2ccccc2c(NC2CCNCC2)c2[nH]c3ccccc3c21`, for which the growth is -72.5% (active).
For `CN(C)CCN(C)CC(C)(C)C(=O)/C=C/c1ccc(Cl)c(Cl)c1`, the growth was -83.6% [100 µM] (active).
For the molecule `CC1(C)C(=O)/C(=C\c2ccco2)C[C@]2(C)[C@H]3CC=C4[C@@H]5C[C@](C)(C(=O)O)CC[C@]5(C)CC[C@@]4(C)[C@]3(C)CC[C@@H]12`, the growth is -47.2% [100 µM] (active).
With `C=CN(C)S(C)(=O)=O` the figure was -3.6% (active); with `CC(C)(O)c1cncc(-c2ccc3ncc(C#N)c(N4CCc5cc(F)c(Cl)cc54)c3c2)c1`, 10.2%.
Regarding `O=C1/C=C/[C@@H](O)[C@@H]2C[C@@H](O)C[C@H]2/C=C/CCC[C@H](CCO)O1`, the growth is -54.5% (active).
For the molecule `NC(=S)N/N=C/C(=O)O`, the growth is 37.7%.
As for `Cc1ccc(Cn2cc(COc3ccc4c5ccnc(C)c5n(CCCc5ccccc5)c4c3)nn2)cc1`, the growth was 99%.
The value for `CCNc1cc(S(=O)(=O)O)ccc1C` was 97.2%.
For `CC/C(=C(/c1ccc(Cl)cc1)c1ccc(OCCN2CCCC2)cc1)c1ccc(OC)cc1`, the growth was 46.5%.
With `COc1cc(OC)cc(C(=O)C[n+]2cccc3cc[nH]c32)c1`, the growth was 90.9%.
With `COc1ccccc1NC(=O)C1=C(C)NC(C)=C(C(=O)Nc2ccccc2OC)C1c1cccc([N+](=O)[O-])c1`, the growth was 74.3%.
With `Cc1nc2cc(Nc3nc(N4CCOCC4)nc(N4CCN(C)CC4)n3)ccc2n1Cc1ccccc1`, the growth is 111%.
With `COc1cc(OC)c(C(=O)/C=C/c2cc3c(cc2OCc2ccccc2)OC(C)(C)CC3)cc1CC=C(C)C`, the growth is 26.2%.
Take `OCCN(CCO)c1ccc2ccccc2c1`: the growth is 107%.
Consider `Nc1ccn(C2OC(CO)C(O)C2F)c(=O)n1` (stereo not given), for which the growth is 96.3%.
Consider `CN(C)c1ccc(Nc2c3ccccc3nc3ccccc23)cc1`, for which the growth is -27.5% (active).
As for `CC(C)n1c(/C=C/[C@@H](O)C[C@@H](O)CC(=O)O)c(-c2ccc(F)cc2)c2ccccc21`, the growth was 81.7%.
Regarding `Cn1ccnc1C(=O)/C=C/c1ccc(NC(=O)c2ccc(F)cc2)cc1`, the growth was 11.8%.
On to `CCOC(=O)CNN`, for which the growth is 95.7%.
With `CCCCCCNc1cc(C)nc2ccc(OC)cc12`, the growth was -10.9% (active).
For `O=C1OCC/C1=C\OCCCO/C=C1\CCOC1=O`, the growth is 92.8%.
As for `O=C(N/N=C/c1c[nH]c2ccccc12)c1cc(-c2ccccc2)on1`, the growth was 94.9%.
Take `O=C1Nc2cc(-c3ccncc3)ccc2/C1=C/c1ccc[nH]1`: the growth was -15.9% (active).
The value for `CNC(=O)Nc1ccc(-c2ccc3ncnc(Nc4cccc(Cl)c4)c3c2)cc1` was -29.2% (active); that for `Cc1ccc2sc3c(c2c1)OC(N)=C(C#N)C3c1cccc(F)c1` (stereo not given) was -14.1% (active); that for `CC[C@]1(O)C[C@@H]2CN(CCc3c([nH]c4ccccc34)[C@@](C(=O)OC)(c3cc4c(cc3OC)N(C)[C@H]3[C@@](O)(C(N)=O)[C@H](O)[C@]5(CC)[C@@H]6C[C@@H]6CN6CC[C@]43[C@@H]65)C2)C1` was 43.8%.
For `CCOC(=O)N1C=CC2C=CC1C1C=CC=CC2N1C(=O)OCC` (stereo not given), the growth is 53.1%.
With `COc1ccc2c(c1)c(CC(=O)[Se]C)c(C)n2C(=O)c1ccc(Cl)cc1`, the growth was -11.6% (active).
For the molecule `CC(=O)OCCC/C(=C\c1ccc2ccccc2c1)[N+](=O)[O-]`, the growth is -55.4% (active).
Consider `C=C(C)[C@@H]1CC[C@]2(C)[C@H](CC(=O)N[C@H]3[C@@H]4C[C@](C)(C(=O)OC)CC[C@]4(C)CC[C@]32C)[C@@]1(C)CCC#N`, for which the growth was 83.3%.
